Rows were chosen to be rich in hits. Some 2.7% of all compounds tested hit in one or more screens of this group.
EWS-Fli block: blocks EWS/Fli oncoprotein-driven transcription; A673 NR0B1-luciferase reporter, viability-normalised; inhibition, % at 12.6 µM; 350,000 compounds, 0.67% hits; AID 651661;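 active = mean inhibition of at least 50% after viability correction, with every replicate also passing that limit; inconclusive = mean reaches 50% but only one of two replicates passes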;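 also: firefly luciferase signal divided by Alamar Blue viability fluorescence both relative to DMSO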
INS-1E GSIS act: primary screen for activators of insulin secretion dependent on glucose, INS-1E cells, GLuc reporter luminescence; INS-1E GLuc reporter insulin secretion, 2-3 h; activation, % at 16.6 µM; 370,000 compounds, 0.61% hits; AID 743287;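 active = lowest replicate activation of at least 40%, so every replicate reaches that level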;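 also: 0% = median of neutral control wells and 100% = median of IBMX positive control wells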
PGC1a acetyl inh: lowers PGC1a acetylation signal in U2OS cells | inhibition, % at 15.6 µM | AlphaScreen anti-acetyl-lysine; with virally co-expressed GCN5 acetyltransferase | AID 651687 | 350,000 compounds, 0.17% hits;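 active = every replicate shows inhibition of at least 40%; inconclusive = mean inhibition at least 40% but some replicate below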;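 also: 0% = neutral control wells and 100% = positive control wells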
CFTR F508del cor: CFTR F508del correction in bronchial cells. CFBE cells, YFP halide quenching; stimulated with forskolin plus potentiator P3; % fluorescence drop versus neutral controls. AID 720511. activity (quench increase), % at 7.58 µM. 350,000 compounds, 0.36% hits;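 active = mean added fluorescence quench of at least 8% versus neutral control, with both replicates also reaching 8%; inconclusive = only one of the mean or replicate conditions met; inactive = mean below 8% and not both replicates reaching 8%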;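 also: cells transiently co-express mutant CFTR-F508del with the halide-sensitive YFP; corrector assay measuring rescue of mutant channel to the surface after 24 h compound exposure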
HIV Env fusion: blocks HIV Env-driven cell-cell fusion; HeLa-JRFL Env/CEM21 cell fusion, luciferase; inhibition, % at 12.3 µM; 360,000 compounds, 1.1% hits;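 active = mean replicate inhibition score of at least 50 and every replicate individually at or above 50; inconclusive = only one of the two criteria met; inactive = mean below 50 and not all replicates reaching 50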;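 also: 0% = plate neutral controls and 100% = maraviroc near 300 nM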
PAX8 reporter: inhibitors of PAX8 transcriptional activity in RMG-I cells; RMG-I TPO-luciferase reporter, SteadyGlo, 24 h; inhibition, % at 12.6 µM; 360,000 compounds, 1.2% hits; AID 652154;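 active = mean replicate inhibition at least 60% with every replicate also reaching 60%; inconclusive = only one of the two criteria is met; inactive = mean below 60% and not all replicates reaching 60%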;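 also: luciferase light reporting Pax8 driven TPO promoter activity; plate controls were median of neutral control wells for no effect and mitoxantrone controls for full effect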
Starred values were filed as active, the others as inactive; i = inactive; ? = inconclusive; / = no result shown; [ ] = dose if it differs, or a comment.

SMILES	EWS-Fli block	INS-1E GSIS act	PGC1a acetyl inh	CFTR F508del cor	HIV Env fusion	PAX8 reporter
O=C(C[C@@H]1CC[C@H]2[C@@H](COC[C@H](O)CN2Cc2nccs2)O1)NCc1ccccc1	-1	-2	-2	-3	/	3
CC(=O)NS(=O)(=O)c1ccc(NC(=O)CSc2ccc(Cl)cc2)cc1	12	-6	/	9.6*	14	26
O=C(N/C(=C\c1ccccc1)C(=O)N1CCN(CCO)CC1)c1ccccc1	/	-4	-2	/	79*	5
CN(C(=O)COC(=O)C1CCN(S(=O)(=O)c2c(Cl)cccc2Cl)CC1)C1CCS(=O)(=O)C1 (stereo unspecified)	-2	-1	1	-1	-2	113*
N#Cc1cnn2c(C(F)(F)F)cc(-c3ccccc3)nc12	-2	44*	/	-2	11	-5
COc1cccc(C#Cc2cnc3c(c2)C(=O)N([C@H](C)CO)C[C@H](C)[C@@H](CN(C)C(C)=O)O3)c1	-3	9	-9	4	12[16.7 µM]	/
COc1cccc(S(=O)(=O)N[C@@H]2CC[C@H](CC(=O)NCc3ccncc3)O[C@@H]2CO)c1	-5	3	-4	2	56*[16.7 µM]	-12
COc1ccccc1/C=C1\SC(=S)N(CCC(=O)N2CCCCC2CCO)C1=O (stereo unspecified)	2	-8	2	1	6	-2
O=C(C1CC1)N1CC2(C1)[C@H](c1ccccc1)[C@H](CO)N2C(=O)CC1CC1	-1	24	9	-1	/	/
O=C(Nc1ccc(S(=O)(=O)NCc2cccnc2)cc1)c1ccco1	/	/	0	/	65*	/
Cc1noc(C)c1NC(=O)Nc1ccc2c(c1)C(=O)N([C@@H](C)CO)C[C@H](C)[C@H](CN(C)S(=O)(=O)c1cccs1)OCCCC[C@H](C)O2	7	-16	/	0	70*[16.7 µM]	1
COC(=O)CN(c1cccc(C)c1)S(=O)(=O)c1ccccc1	/	46*	-6	-1	-6	/
COc1ccc(NC(=O)C(OC)c2ccccc2)cc1Cl (stereo unspecified)	/	16	/	/	/	15
N#C[C@H]1[C@@H](c2ccc(-c3ccncc3)cc2)[C@@H](CO)N1C(=O)C1CCCCC1	4	2	-12	-1	5[16.7 µM]	5
CCCC(=O)Nc1ccc2c(c1)C(=O)N(C)C[C@@H](OC)[C@@H](C)CN(Cc1ccc(-c3ccccn3)cc1)[C@H](C)CO2	-5	-25	-4	1	/	-32
CCCCCCCCN1[C@@H](CC(=O)OC)c2cc(C(F)(F)F)ccc2S1(=O)=O	-1	-39	-3	-1	15	0
CCOc1ccc(CCNC(=O)COC(=O)c2ccccc2O)cc1OCC	-2	14	3	3	-16	-3
COc1ccc(NC(=O)CSc2nc3ccsc3c(=O)n2CCC(=O)O)cc1	-1	4	-6	-3	60*	-6
CN1/C(=C\C=N\O)C(C)(C)c2ccccc21	2	-19	-6	/	20	3
Cc1cccc(N2CCN(C(=O)c3cccc(S(=O)(=O)N4CCCCC4)c3)CC2)c1C	-4	/	-3	1	64*	-30
C[C@@H]1CN([C@H](C)CO)C(=O)Cc2cc(NC(=O)Nc3ccc(F)cc3)ccc2O[C@H]1CN(C)C(=O)Nc1ccccc1	-2	-6	-1	2	/	-6
CO[C@H]1CN(C)C(=O)c2cc(NC(=O)C3CCC3)ccc2OC[C@@H](C)N(Cc2cccnc2)C[C@H]1C	1	-12	9	-1	/	6
COc1ccc(/C=C2/SC(=S)N(Cc3ccccc3)C2=O)cc1O	-1	2	3	0	12	-9
CC(=O)c1cccc(NC2c3ncccc3C(=O)N2Cc2ccco2)c1 (stereo unspecified)	-1	50*	-1	0	/	/
Cc1ccc(N(C)c2nc(N)nc(N)c2N=O)cc1	18	-8	/	9.9*	-8	0
SMILES	EWS-Fli block	INS-1E GSIS act	PGC1a acetyl inh	CFTR F508del cor	HIV Env fusion	PAX8 reporter
CC(C)Oc1ccccc1C1CC(=O)Nc2cc3c(cc21)OCO3 (stereo unspecified)	/	/	-24	/	-4	68*
CCOC(=O)c1nc2nc(-c3cccs3)cc(C(F)(F)F)n2n1	/	63*	-4	/	-7	-2
CCCN1C[C@@H](C)[C@@H](OC)CN(C)C(=O)c2ccc(NC(=O)C3CCC3)cc2OC[C@H]1C	-3	10	-12	1	6[16.7 µM]	/
C[C@H]1CN([C@@H](C)CO)C(=O)c2cccc(NC(=O)Nc3ccc(C(F)(F)F)cc3)c2O[C@@H]1CN(C)Cc1ccc(C(F)(F)F)cc1	7	-4	22	-2	?	-22
C=CCn1c(SCC(=O)N(C)C2CCS(=O)(=O)C2)nc2ccccc2c1=O (stereo unspecified)	-1	9	/	19*	0	-1
CC(C)C(=O)Nc1ccc(COc2ccccc2CN(Cc2ccccc2)C(=O)OC(C)(C)C)cc1	-39	-3	-16	1	13	1
CCOC(=O)c1ccc(Nc2ncnc3ccc(C)cc23)cc1	/	85*	-4	/	/	/
COc1cccc(/C=N/Nc2ccnc(=O)[nH]2)c1O	-13	4	-14	3	65*	39
Cc1c(C)c2cc(Cl)c(OCC(=O)Nc3ccccn3)cc2oc1=O	-13	2	-3	-1	-9	-23
C[n+]1c2n(c3ccccc31)N=C(c1cc(C(C)(C)C)c(O)c(C(C)(C)C)c1)CS2	47	301*	-88	/	?	92*
CO[C@@H]1CN(C)C(=O)c2ccc(NC(=O)Nc3cccc(F)c3)cc2OC[C@@H](C)N(C(=O)Nc2cccc(F)c2)C[C@H]1C	-12	-9	-8	1	74*[16.7 µM]	/
O=[N+]([O-])c1ccc(N2CCCC2)nc1N1CCCC1	0	-9	-2	0	-11	11
C[C@H](CO)N1C[C@H](C)[C@@H](CN(C)Cc2ccc(C(F)(F)F)cc2)Oc2ccc(NS(C)(=O)=O)cc2C1=O	3	0	-2	5	28[16.7 µM]	-12
C[C@@H]1CN([C@@H](C)CO)C(=O)c2cc(NC(=O)Nc3ccc(F)cc3)ccc2O[C@@H]1CN(C)S(=O)(=O)c1ccccc1	4	-12	8	2	/	19
CC(C)NC(=O)N(C)C[C@H]1Oc2c(NS(=O)(=O)c3cccs3)cccc2C(=O)N([C@@H](C)CO)C[C@H]1C	-3	20	-5	1	-60[16.7 µM]	/
O=C(CSc1nc2ccccc2n1-c1ccccc1)Nc1ncc(Cl)cc1Cl	-13	-10	/	8.7*	-2	9
N#CC1(NC(=O)Cn2ncc(Cl)c(Cl)c2=O)CCCCC1	?	-13	-98	-8	-128	91*

Screening results deposited in PubChem by Broad Institute.
